Source: PubChem
Most compounds without a hit are left out; they make up all but 19% or so of the library.
DT40 TDP1 no CPT: qHTS for Inhibitors of human tyrosyl-DNA phosphodiesterase 1 (TDP1): qHTS in cells in absence of CPT; hit rate 15% among 420,000; DT40 Tdp1-/- hTDP1 cells, no CPT, ATP luminescence, 48 h; AID 686978, 2013; Potency, µM (titrated, usually from 46.2 µM), most hits filed as inhibitors; further: nearly all actives have a fitted effect of over 55% in size
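Chicken DT40 Tdp1-/- cells complemented with human TDP1, screened without camptothecin (DMSO vehicle only), 400 cells/well. Compounds pin-transferred, cells incubated at 37 °C for at least 48 hr. Growth read as ATP-dependent luminescence (CellTiter-Glo, 30 min at RT).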
HT1080NT lethal: kills 2HG-producing HT-1080-NT fibrosarcoma cells. HT-1080-NT fibrosarcoma viability, CellTiter-Glo ATP luminescence, 48 h. Potency, µM (top dose mostly 46.1 µM), most hits filed as cytotoxic. hit rate 1.6% among 360,000;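 further: NT is the 2HG producing partner of a matched IDH1 knockdown line; nearly all actives have a fitted effect of over 55% in size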
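Toxicity toward the 2HG-producing NT line was scored as %Activity, normalised to DMSO and no-cell wells, from CellTiter-Glo luminescence after 48 hours' treatment.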
DT40 TDP1 CPT: growth inhibition of DT40 Tdp1-/-;hTDP1 cells with camptothecin (screen for TDP1 inhibitors); AID 686979; Potency, µM (highest dose often 46.2 µM), actives largely listed as inhibitors; hit rate 12% among 420,000; chicken DT40 Tdp1-/-;hTDP1 cells + 20 nM CPT, ATP luminescence, 48 h; further: nearly all actives have a fitted effect of over 55% in size
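Chicken DT40 Tdp1-/- cells complemented with human TDP1, 400 cells/well, exposed to compounds plus 20 nM camptothecin for at least 48 h at 37 C; viability read as ATP content by CellTiter-Glo luminescence.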
HT1080 IDH1KD tx: toxicity to HT-1080 IDH1 knockdown cells (counter line). Potency, µM (doses to about 46.1 µM), most hits filed as cytotoxic. HT-1080 IDH1 knockdown viability, ATP luminescence, 48 h. hit rate 2% among 360,000
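% activity derives from luminescence (CellTiter-Glo), normalised to DMSO and no-cell wells. HT-1080-IDH1KD cells, 750/well, had 48 h compound exposure at 37 °C.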
IL-1B inflam inh: inflammasome signaling inhibition, IL-1 beta readout | THP-1 LPS/ATP IL-1B secretion, AlphaLISA, 16 h; active compounds read low | hit rate 4.7% among 360,000 | activity change, % at 57.5 µM; in the data active means activity change below about -50%; inconclusive means mostly about -30% to -49%
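THP-1 cells pretreated 1 hr with compounds (up to 57.5 uM final), then stimulated with LPS (250 ng/mL final) plus ATP (1.25 mM final); secreted IL-1B measured by AlphaLISA after 16 hr, decreased signal indicating inhibition.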
Numbers stand for hits; - = inactive; ? = inconclusive; . = no result shown. Unless noted, the call rests on the fitted dose curve; in most records, active means well fitted curve in the direction sought with a large enough effect; inconclusive means small, poorly fitted or top-dose-only effect, or another doubt; inactive means no such curve, though single readings can be large; an effect the other way counts as inactive or inconclusive.

SMILES	DT40 TDP1 no CPT	HT1080NT lethal	DT40 TDP1 CPT	HT1080 IDH1KD tx	IL-1B inflam inh
CC(=O)NCCNC(=O)c1ccc(-n2c(C)ccc2C)cc1	-	-	-	-	-76
CCCCCCCCN1C(=O)[C@H](CC(=O)NCc2ccccc2)C[C@@]2(C(=O)OC)CC(C)(C)CC=C12	5.2µM	?	3.7µM	?	-
CCC1CCCCN1S(=O)(=O)c1ccc(NC(=O)c2nc(S(C)(=O)=O)ncc2Cl)cc1 (stereo unspecified)	2.59µM	4.61µM	1.46µM	3.26µM	-100.6
O=C(Cn1c(COc2ccccc2)nc2ccccc21)Nc1cc(Cl)ccc1Cl	?	-	?	-	-
Cn1c(N)c(C(=O)Nc2ccc(-c3ccccc3)cc2)sc1=S	20.6µM	-	23.1µM	-	-
CCOCCCn1c(SCC(=O)Nc2ccc(NC(C)=O)cc2)nc2ccccc2c1=O	-	-	-	-	-
COc1ccc(/C=N/NC(=O)c2cc3cc(OC)c(OC)cc3[nH]2)cc1	-	-	?	-	-51
N/C(=N\OC(=O)/C=C/c1ccccc1)c1ccncc1	-	-	-	-	-50.2
COc1ccc(N2CC(NC(=O)c3ccc(OC(C)C)cc3)CC2=O)cc1 (stereo unspecified)	?	.	-	.	.
CCN(CCS(=O)(=O)c1ccc(Cl)cc1)C(=O)Nc1ccc(Cl)cc1	-	-	-	-	-
CC(OC(=O)CCCC(=O)Nc1ccccc1)C(=O)c1ccccc1 (stereo unspecified)	?	-	?	-	-
COc1ccc(C(=O)NC2CC2)cc1OC1CCN(Cc2ccc(F)c(F)c2)CC1	-	-	-	-	-
Cc1nc(SCC(=O)N2CCNC2=O)c2ccccc2n1	?	?	?	?	-96
CCOC(=O)C1(C)CCCN(C(=O)c2cc(OC)c(OC)c(OC)c2)C1 (stereo unspecified)	-	-	-	-	-
Cc1cc(C)n(CCC(=O)Nc2ccc(Cl)cc2)n1	-	.	-	.	.
CN(CC(=O)Nc1cccc(F)c1)C(=O)CNS(=O)(=O)c1ccc(N(C)C)c([N+](=O)[O-])c1	?	-	-	-	-
CCOc1ccc2cc(C3CC(c4ccco4)=NN3S(C)(=O)=O)c(Cl)nc2c1 (stereo unspecified)	?	-	?	-	-60
CCN(Cc1ccccc1)C(=O)c1c(-c2ccccc2Cl)noc1C	12µM	-	?	-	-
C/C(=N\NC(=O)c1nnn(-c2nonc2N)c1CSc1ccc(Cl)cc1)c1ccco1	-	-	-	-	-
O=c1c(N2CCN(c3ccc(F)cc3)CC2)csc2ccc(F)cc12	?	.	18µM	.	.
Cc1ccc(NS(=O)(=O)c2ccc(C(=O)N3CCN(S(=O)(=O)c4ccccc4)CC3)cc2)cc1	7.31µM	-	11.6µM	-	-
COc1ccc(CN2C(=O)N(c3ccccc3)C(=O)C2c2ccccc2)cc1COc1ccc(NC(C)=O)cc1 (stereo unspecified)	8.91µM	-	10µM	-	.
O=C(c1ccc(C(F)(F)F)cc1)N1CCC(=O)N([C@H](COCc2ccc(C(F)(F)F)cc2)Cc2ccccc2)CC1	?	?	23µM	?	-
CC(NC(=O)COC(=O)Cc1cccs1)c1ccc(F)cc1 (stereo unspecified)	-	-	-	-	-
COC(=O)CSc1ccc2nnc(CCNS(=O)(=O)c3ccccc3)n2n1	-	-	-	-	-
SMILES	DT40 TDP1 no CPT	HT1080NT lethal	DT40 TDP1 CPT	HT1080 IDH1KD tx	IL-1B inflam inh
C/C(=N\NC(=O)c1cc(C2CC2)nc2ccccc12)c1ccc(C)s1	?	-	?	-	-
O=C(NN1C(=O)NC2(CCCCC2)C1=O)c1ccc(-c2ccc([N+](=O)[O-])cc2)o1	20.6µM	-	20.6µM	-	-
CN(Cc1ccccc1)C(=O)CSc1n[nH]c(N)n1	-	-	-	-	-
CCN(CCNC(=O)c1ccc(CSc2nc3ccncc3[nH]2)cc1)c1ccccc1	-	-	-	-	-
O=C(O)CC1(CC(=O)NCc2ccncc2)CCCCC1	-	-	-	-	-
COc1cc2ncnc(NCc3ccccc3Cl)c2cc1OC	13µM	-	21µM	-	-
C=COC(=O)c1sc2nc(C)cc(C)c2c1N	-	-	-	-	-
Cc1ccc(S(=O)(=O)N2CCN(c3ncnc4scc(-c5ccc(F)cc5)c34)CC2)cc1	15µM	-	?	-	-
COCCOC(=O)c1c(C)oc2ccc(OCC=C(C)C)cc12	-	-	-	-	-
COc1ccccc1Nc1nnc(SCc2cc(=O)n3ccsc3n2)s1	23µM	?	?	?	-
O=C(Nc1c(-c2ccc(F)cc2)nc2ccccn12)c1ccccc1F	?	.	-	.	.
CC1=NN(C(=O)COc2ccccc2)C(O)(c2ccccc2)C1 (stereo unspecified)	?	-	5.8µM	-	-
CC(OC(=O)c1ccc([N+](=O)[O-])s1)C(=O)NC1CCCCC1C (stereo unspecified)	?	-	23µM	-	-
Nc1cccn2c(-c3ccc(Cl)c(Cl)c3)cnc12	?	-	?	-	-
CCOc1ccc(-n2c(SC(C)C)nc3c(c2=O)SCC3)cc1	16µM	-	?	-	-
Cc1cccc(OCCn2nc(C(=O)O)c3ccccc3c2=O)c1	-	-	-	-	-
Cc1ccc(Cl)cc1N1CCN(C(=O)c2ccc3nc(N4CCC(C)CC4)sc3c2)CC1	21µM	.	21µM	.	.
C/C(=N\NC(=O)C1(C)CC1(Br)Br)c1ccc([N+](=O)[O-])cc1 (stereo unspecified)	?	-	-	-	-
Cc1ccc(S(=O)(=O)N2CCCCC2)cc1NC(=O)COC(=O)c1ccc(O)cc1	?	-	?	-	-
O=S(=O)(NCc1ccccc1)c1cccc2cccnc12	-	-	-	-	-
CC(C)(C)c1nc(SCC(=O)Nc2nc3c(s2)CCCC3)c2ccccc2n1	12µM	?	15µM	1.4µM	-
CCOc1cc(CNCCSc2nnnn2C)cc(Br)c1OCc1ccccc1F	12.6µM	?	16.4µM	?	-65.2
CCOC(=O)Cc1csc(NC(=O)c2cc3c(s2)CCCC3)n1	?	-	?	?	-
C/C(=N\NC(=O)CCCNc1ccc(C)cc1)c1ccccn1	5.2µM	-	5.8µM	?	-
CC1(C(=O)NS(=O)(=O)c2cccc(Cl)c2)CCN1C(=O)Cc1cc(F)ccc1F (stereo unspecified)	-	-	-	-	-
COc1ccc(S(=O)(=O)N(C)[C@H]2C[C@H]3c4cc(-c5ccccc5)ccc4CCN3C(=O)[C@H]2[C@H](C)O)cc1	21µM	?	?	?	-
CC(=O)N1CCSc2ccc(S(=O)(=O)NCCc3ccc(Cl)cc3)cc21	?	-	16µM	?	-
